# MOR-DOR ag – agonists of OPRM1-OPRD1 heterodimerization, primary screen, cell-based, luminescence; cells; actives 0.3% (n = 340,000); activation, % at 9.3 µM; Mu-type opioid receptor (Homo sapiens) + Delta-type opioid receptor (Homo sapiens), …; in the data active means activation above about 18%;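 further: 0% = vehicle-treated cells and 100% = reference agonist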
# OPRM1-OPRD1 inv – inverse agonists of MOR-DOR heterodimerization, primary screen, cell-based, luminescence; AID 504357, 2011; actives 0.21% (n = 340,000); cell-based MOR-DOR heterodimer luminescence, inverse agonism; inhibition, % at 9.3 µM; in the data active means inhibition above about 22%, passing the limit was not always enough;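 further: 0% = cells with DMSO and 100% = wells without cells with DMSO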
# m5-HT2A agonist – mouse Htr2a agonists via beta-arrestin recruitment, primary screen, cell-based, luminescence; activation, % at 7.6 µM; 5-hydroxytryptamine receptor 2A (Mus musculus), P35363; CHO-K1 mHTR2A beta-arrestin complementation; percent of 30 µM serotonin response; actives 0.66% (n = 360,000);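 active means activation above a run cutoff, the mean activation of all tested compounds plus 3 SD, cut at about 14% in these data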;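 further: 0% = plate median of compound wells and 100% = 30 µM serotonin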
# Target sequence (P35363 whole entry, looked up): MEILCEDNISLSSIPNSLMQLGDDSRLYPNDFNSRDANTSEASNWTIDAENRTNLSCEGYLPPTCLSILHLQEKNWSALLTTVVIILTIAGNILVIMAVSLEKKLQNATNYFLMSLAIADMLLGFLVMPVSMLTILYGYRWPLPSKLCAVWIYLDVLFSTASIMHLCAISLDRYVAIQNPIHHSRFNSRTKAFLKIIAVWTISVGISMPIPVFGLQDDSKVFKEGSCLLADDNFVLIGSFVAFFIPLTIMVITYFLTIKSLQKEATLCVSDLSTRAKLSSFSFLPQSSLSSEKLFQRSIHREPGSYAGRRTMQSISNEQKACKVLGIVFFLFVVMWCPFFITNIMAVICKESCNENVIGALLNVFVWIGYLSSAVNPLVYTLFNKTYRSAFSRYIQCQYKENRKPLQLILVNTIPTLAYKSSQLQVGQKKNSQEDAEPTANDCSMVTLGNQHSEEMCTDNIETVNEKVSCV
# HTR5A ag – HTR5A agonists in luminescence cell assay, primary screen, counter-screen for OPRM1-OPRD1 heterodimer agonist project, full-deck HTS; 5-hydroxytryptamine receptor 5A (Homo sapiens), P47898; cell-based; activation, % at 9.3 µM; actives 0.61% (n = 340,000); in the data active means activation mostly above about 9.5%, no sharp cut-off; inactive means mostly below about 7.6%;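 further: 0% = cells with vehicle only and 100% = reference agonist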
# HTR5A inv ctr – HTR5A inverse agonists in luminescence cell assay, primary screen, counter-screen for OPRM1-OPRD1 heterodimer inverse agonist project, full-deck HTS; HTR5A cell line, inverse agonism; inhibition, % at 9.3 µM; actives 0.083% (n = 340,000); in the data active means inhibition mostly above about 23%, no sharp cut-off; inactive means mostly below about 18%;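 further: 0% = cells with DMSO and 100% = no-cell wells with DMSO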
# * hit, by the source's call; . = no result given. An excerpt weighted towards active compounds, which were near 1.6% of everything screened.
SMILES,MOR-DOR ag,OPRM1-OPRD1 inv,m5-HT2A agonist,HTR5A ag,HTR5A inv ctr
CCn1c(=O)c([N+](=O)[O-])c(Cl)c2ccccc21,-7.3,34.7*,-9.2,-7.5,18.6
CC(NC(=O)Nc1ccc(Cl)cc1)C1CCCO1 (stereo not drawn),0.4,-2.4,0.1,-5.0,12.3
CN(C)C(CNS(=O)(=O)c1cc([N+](=O)[O-])ccc1Cl)c1ccco1 (stereo not drawn),-1.1,5.6,3.5,2.2,-8.8
O=C(COC(=O)/C=C/c1ccc([N+](=O)[O-])cc1)NC(c1ccccc1)c1ccccc1,-0.3,1.7,-0.5,5.1,-12.3
CC(=O)N(C)c1ccc(NC(=S)Nc2cccc3ccccc23)cc1,7.0,-36.0,7.2,14.2*,-24.0
CCOC(=O)c1ccc(Nc2nc(C)nc3c2nnn3Cc2ccccc2)cc1,5.2,-25.1,4.5,8.5*,-28.9
Cc1ccc(S(=O)(=O)Nc2cc3c(cc2C#N)OCO3)cc1C(N)=O,1.7,-13.7,3.2,2.6,-7.8
CC(=O)NCC1COc2ccccc2O1 (stereo not drawn),-2.4,12.5,12.5,7.1,-30.1
COc1ccc(NC(=O)COc2cccc3c2OC(C)(C)C3)c(OC)c1,-0.4,2.9,-8.3,13.0*,-51.8
O=C(NNc1ncc(C(F)(F)F)cc1Cl)c1c(Cl)cccc1Cl,-4.7,24.1,-6.8,-2.3,28.0
COc1ccccc1-c1ccc(SCc2ccc(F)cc2)nn1,0.4,-1.9,0.0,9.5*,-26.2
CCOC(=O)N1CCN(C(=O)C2CCN(CC3CCCCC3)CC2)CC1,0.0,0.1,0.3,-6.5,22.1
O=C(CSc1ncn[nH]1)Nc1ccc2c(c1)CCC2,-0.3,1.8,1.9,12.0*,-41.7
CCC(=O)NC(c1ccc(N(C)C)cc1)c1c(O)ccc2ccccc12 (stereo not drawn),-1.9,9.9,-5.9,-4.5,11.7
CCN1CC(CN(C)Cc2cn(-c3ccc(C)cc3)nc2-c2ccc(F)cc2)CC1=O (stereo not drawn),3.4,-17.8,-2.0,1.4,-3.8
Cc1ccc(-c2noc(CCC(=O)NCc3ccccc3CN3CCOCC3)n2)cc1,2.0,-7.8,3.3,13.9*,15.4
CCN(CC)c1ccc(/C=N/NC(=S)NCc2ccccc2)cc1,2.3,-13.3,-9.9,13.7*,8.3
COc1ccc(/C=N/NC(=O)c2sccc2C)c2ccccc12,11.4,-57.1,2.1,13.4*,-15.5
COc1ccc(C(=O)/C=C/C(=O)N(CC(=O)NC2CCCCC2)Cc2ccccc2)c(O)c1,1.8,-9.7,-4.6,4.7,-13.0
Cc1cc(NC(=O)CSc2nc3sc(C)c(C)c3c(=O)n2C2CCCC2)no1,2.5,-15.2,16.9*,-3.1,7.3
O=C(c1ccccn1)N1CCCC(N2CCN(c3ccc(F)cc3)CC2)C1 (stereo not drawn),-3.0,16.4,-5.5,4.0,2.6
C/C(=N\N)c1c(-c2ccccc2)c2cc(C)ccc2[nH]c1=O,0.0,-0.1,1.7,1.4,-14.5
O=C(Nc1ccc2c(c1)CCC2)c1cnc(Cl)c(Cl)c1,8.9,-46.5,-4.1,10.7*,-29.4
CN(C)C(=O)c1ccc(NC(=O)c2ccc(-c3ccc(Cl)cc3)o2)cc1,-1.6,8.8,5.9,-5.5,13.8
O=C(CNC(=O)c1ccco1)NCC(=O)OCC(=O)c1ccc(Cl)c([N+](=O)[O-])c1,-18.2,94.2*,-11.8,-10.2,43.1*
SMILES,MOR-DOR ag,OPRM1-OPRD1 inv,m5-HT2A agonist,HTR5A ag,HTR5A inv ctr
COc1ccc(Nc2nc(Nc3ccc(OC)cc3)nc(-n3[nH]c(=O)c(C)c3C)n2)cc1,-3.4,17.4,3.4,-2.8,42.6*
Cc1nc2sc(C(c3ccc(Cl)cc3)N3CC(C)OC(C)C3)c(O)n2n1 (stereo not drawn),1.3,-7.9,-6.5,11.3*,-25.3
COc1ccc(C(=O)O/N=C(\N)Cc2ccc(Cl)c(Cl)c2)cc1OC,22.2*,-126.5,-4.7,42.0*,-143.3
COc1cc(OC)cc(C(=O)c2c(C)c(C#N)c3ccccn23)c1,-2.1,12.1,1.7,0.7,-2.6
O=C(Nc1ccccc1O)c1nc(Cl)ccc1Cl,-3.3,16.9,-1.6,0.8,-29.8
NS(=O)(=O)c1ccc(CCNC(=O)CSCc2ccccc2)cc1,-0.1,0.8,-0.5,-6.9,6.3
O=C(NNC(=O)c1cccc2ccccc12)c1ccc(-c2ccccc2)cc1,6.1,-33.4,-1.6,12.7*,-52.1
Cc1ccc(-c2noc(CSc3nnc(Cc4cccs4)n3-c3ccccc3)n2)cc1,-0.3,2.0,21.4*,2.8,-8.1
CCOc1ccc2oc(C(=O)Nc3ccc(N4CCOCC4)cc3)c(C)c2c1,1.6,-8.2,-0.4,13.8*,11.3
CCOC(=O)c1ccc(NC(=O)Cn2nnc(-c3ccc(F)cc3)n2)cc1,4.7,-25.0,0.6,-0.6,1.6
O=C(O)CN1CCN(Cc2ccc(F)cc2Cl)C1=O,-0.5,2.3,13.9,-2.3,-7.4
COc1ccc(C(F)(F)F)cc1N/C=C/c1nnnn1-c1ccc2ccccc2c1,0.8,-4.2,5.4,12.4*,-40.6
CCCCS(=O)(=O)/C=C\C=C/S(=O)(=O)CCCC,-7.4,37.0*,-4.5,2.5,-6.5
Cc1cc(C)cc(NC(=O)C(Nc2ccccc2)c2ccccc2)c1 (stereo not drawn),10.9,-50.7,-5.6,12.4*,-9.7
CC(=O)OCCNC(=O)c1cc2ccccc2oc1=O,-2.3,9.4,-4.5,3.0,-7.2
O=C(NCC(=O)N1CCN(S(=O)(=O)c2ccccc2F)CC1)c1ccc2c(c1)OCO2,-2.2,11.7,2.0,11.6*,-31.4
CCOC(=O)C(Cc1ccccc1)c1ccnc2ncnn12 (stereo not drawn),-1.3,7.2,-0.1,2.2,-6.2
COc1ccc(S(=O)(=O)N2CCC3(CC2)OCCN3S(=O)(=O)c2ccc(OC)cc2)cc1,1.7,-11.2,10.8,5.1,0.8
C[C@H](CO)N1C[C@H](C)[C@@H](CN(C)S(=O)(=O)c2ccccc2)Oc2ccc(NC(=O)c3ccncc3)cc2C1=O,-0.4,2.5,2.2,-1.6,2.6
Cc1ccc2c(c1)Oc1ccc([N+](=O)[O-])cc1C(=O)N2,1.6,-10.7,-5.7,-3.6,8.9
COc1cc(C(=O)NCCNc2nc3ccc(C)cc3cc2C#N)cc(OC)c1OC,-1.4,7.2,8.1,-1.0,2.9
COc1ccccc1C1CCN(C(=O)c2cnn(-c3ccccc3)c2C)CC1,0.7,-3.5,2.2,12.2*,-1.4
